# Values joined by “and” are separate entries in the source; they are usually repeats but may differ in a detail not shown here. Equal entries are not always repeated. Inconclusive results are not listed. For some of these results: Results with a measured potency or affinity are listed apart. Active and inactive are the calls of the source.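 The calls were made as follows, unless noted: active = at least 20% inhibition of 6-phosphogluconate dehydrogenase activity; inactive = the rest.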
# Columns and labels:
# [1] = target: 6-phosphogluconate dehydrogenase, decarboxylating (Homo sapiens) (UniProt P52209); experiment: inhibition of human phosphogluconate dehydrogenase – biochemical, recombinant enzyme, NADPH absorbance, primary screen (AID 1159550); conditions: recombinant 6PGD, NADPH absorbance 341 nm; at 10 µM; stronger effect = higher value
# Sequence of 6-phosphogluconate dehydrogenase, decarboxylating (Homo sapiens) (P52209 whole entry, looked up): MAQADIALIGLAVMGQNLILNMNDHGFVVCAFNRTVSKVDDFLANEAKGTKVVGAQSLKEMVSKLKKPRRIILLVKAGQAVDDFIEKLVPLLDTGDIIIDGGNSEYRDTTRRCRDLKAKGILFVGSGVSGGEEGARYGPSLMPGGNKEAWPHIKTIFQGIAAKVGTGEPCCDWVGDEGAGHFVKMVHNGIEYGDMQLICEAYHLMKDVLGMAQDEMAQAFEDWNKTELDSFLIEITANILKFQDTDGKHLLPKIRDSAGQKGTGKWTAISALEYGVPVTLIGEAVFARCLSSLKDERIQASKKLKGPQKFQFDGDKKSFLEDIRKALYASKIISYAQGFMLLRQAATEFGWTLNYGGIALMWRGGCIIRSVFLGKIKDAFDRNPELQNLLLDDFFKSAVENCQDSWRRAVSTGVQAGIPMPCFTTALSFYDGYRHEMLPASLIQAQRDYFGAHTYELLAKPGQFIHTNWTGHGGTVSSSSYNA
# [2] = tested on: Aerobactin synthetase IucA (Klebsiella pneumoniae hvKP1); experiment: IucA enzyme inhibition, primary screen, biochemical, Spectrum library (AID 1346200; call rule not given here;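 also: 100% = wells without compound and 0% = wells lacking enzyme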); conditions: malachite green pyrophosphate, A620, at 8 µM, stronger effect = lower value
# [3] = blockers of polyQ-driven CASP3 activation – cell-based (AID 1583); conditions: polyglutamine-induced caspase-3 activation, cell assay; stronger effect = higher value;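 tested at 10 µM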
# [4] = yeast 75Q aggregation reduction – 75Q-TubU reporter (AID 1593); conditions: Yeast 75Q polyglutamine aggregation reporter
# [5] = restoration of touch response, mutant HTT neurons – whole organism, C. elegans mechanosensory neurons, N-terminal huntingtin (AID 1599); conditions: C. elegans polyQ-huntingtin mechanosensory neurons, stronger effect = higher value
# [6] = blockers of cytochrome c efflux from mitochondria – biochemical, purified mitochondria (AID 1603); conditions: stronger effect = lower value;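 also: mouse liver mitochondria challenged with calcium chloride; signal normalized to the plate average as 100%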
# [7] = polyglutamine aggregate formation blockers (AID 1604); conditions: polyglutamine-induced protein aggregation inhibition assay; stronger effect = higher value; tested at 2.5 µM
# [8] = glutamate transport activators, MN-1 cells, MN-1 cell line (AID 1612); conditions: MN-1 motor neuron cells, stronger effect = higher value;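 also: tested at 1 µM final; 0% = mean of DMSO vehicle wells on each plate; positive means more glutamate uptake than control and negative means less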
# [9] = GFP-Q80 aggregate reduction, neuronal-like cells, cell-based, NGF-treated PC12, GFPQ80 (AID 1614); conditions: PC12 NGF-treated GFP-polyQ80 inclusion reduction;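 also: lower means fewer inclusions and 0 means no inclusions at all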
# [10] = 75Q-TubH aggregate inhibition, S. cerevisiae, yeast (AID 1616); conditions: S. cerevisiae 75Q-TubH polyglutamine aggregation suppression; stronger effect = higher value
# [11] = EMT-state selective cytotoxicity in co-culture – imaging, PC-3E GFP, TEM4-18 mCherry, primary screen (AID 1345086;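 active = compounds killing one labelled cell type while sparing the other, by normalised counts and ratio limits, not self-fluorescent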;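 also: cells exposed to compound for 72 h before imaging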;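 as to red/green cell ratio (normalised): normalised mesenchymal count divided by normalised epithelial count so high means epithelial killing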); conditions: PC-3E GFP / TEM4-18 mCherry co-culture, imaging cell counts, at 1 µM
# [12] = target: Mitogen-activated protein kinase 7 (Homo sapiens) (UniProt Q13164); experiment: Gal4-ERK5 driven luciferase induction – cell-based, HTS, primary screen (AID 1508626;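 active = luciferase signal above three times the same-plate solvent-only control wells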;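 also: luciferase driven by Gal4-ERK5 fusion binding five Gal4 sites before minimal TATA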); conditions: HeLa Gal4-ERK5 transactivation, 18 h, at 5 µM, stronger effect = higher value
# Sequence of Mitogen-activated protein kinase 7 (Homo sapiens) (Q13164 whole entry, looked up, the tested form may be a part): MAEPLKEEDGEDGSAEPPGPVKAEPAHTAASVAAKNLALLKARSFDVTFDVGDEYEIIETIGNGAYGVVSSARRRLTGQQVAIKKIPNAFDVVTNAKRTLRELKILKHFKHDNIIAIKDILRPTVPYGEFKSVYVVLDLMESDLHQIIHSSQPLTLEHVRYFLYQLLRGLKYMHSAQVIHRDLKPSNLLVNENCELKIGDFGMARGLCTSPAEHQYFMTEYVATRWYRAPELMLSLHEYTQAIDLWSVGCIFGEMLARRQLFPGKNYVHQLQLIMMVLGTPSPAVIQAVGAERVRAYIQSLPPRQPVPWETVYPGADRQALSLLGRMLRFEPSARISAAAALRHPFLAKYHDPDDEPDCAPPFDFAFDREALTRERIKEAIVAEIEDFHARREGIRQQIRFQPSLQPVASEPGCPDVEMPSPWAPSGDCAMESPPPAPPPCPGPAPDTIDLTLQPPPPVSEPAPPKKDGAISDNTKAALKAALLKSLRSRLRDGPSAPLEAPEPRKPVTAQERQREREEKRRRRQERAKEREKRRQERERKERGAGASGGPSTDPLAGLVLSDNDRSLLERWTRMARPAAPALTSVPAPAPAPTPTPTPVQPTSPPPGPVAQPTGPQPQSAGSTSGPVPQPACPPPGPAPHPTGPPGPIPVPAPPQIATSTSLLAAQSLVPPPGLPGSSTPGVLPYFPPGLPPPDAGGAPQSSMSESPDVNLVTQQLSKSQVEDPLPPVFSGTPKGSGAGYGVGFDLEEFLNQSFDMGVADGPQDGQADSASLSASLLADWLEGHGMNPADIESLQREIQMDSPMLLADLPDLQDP
# [13] = growth inhibition of DIPG cells – cell-based, MIPE4.0 library, CellTiter-Glo luminescence, qHTS (AID 1347066; cut-off not given, nearly all actives have AC50 up to about 30 µM;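 also: cells exposed to compound for 48 hours before readout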); conditions: SU-DIPG-VI viability, CellTiter-Glo ATP luminescence
# [14] = viability loss in pontine glioma line – cell-based, SU-DIPG-XVII, MIPE5.0, CellTiter-Glo, qHTS, dose response (AID 1347060; cut-off not given, nearly all actives have AC50 up to about 26 µM;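 also: cells exposed to compound for 48 hours before viability readout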); conditions: CellTiter-Glo ATP luminescence
# [15] = viability loss in pontine glioma line – cell-based, SU-DIPG-XIII, MIPE5.0, CellTiter-Glo, qHTS, dose response (AID 1347064; cut-off not given, nearly all actives have AC50 up to about 23 µM;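 also: cells exposed to compound for 48 hours before the viability read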); conditions: CellTiter-Glo ATP luminescence
# [16] = viability loss in pontine glioma line – cell-based, SU-DIPG-XXV, MIPE5.0, CellTiter-Glo, qHTS, dose response (AID 1347065; cut-off not given, nearly all actives have AC50 up to about 26 µM;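 also: cells exposed to compound for 48 hours before ATP readout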); conditions: CellTiter-Glo ATP luminescence
# [17] = JHH-DIPG-1 glioma cell viability, MIPE5.0 library, CellTiter-Glo luminescence, qHTS (AID 1347067; cut-off not given, nearly all actives have AC50 up to about 26 µM;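 also: cells exposed to compound for 48 hours before readout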); conditions: JHH-DIPG-1 glioma viability, CellTiter-Glo ATP luminescence
# [18] = growth inhibition of DIPG cells – cell-based, MIPE5.0 library, qHTS (AID 1347068; cut-off not given, nearly all actives have IC50 up to about 30 µM;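 also: cells exposed to compound for 48 hours before viability readout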); conditions: SU-DIPG-XXV viability
# [19] = rescue of PC12 cells from polyQ htt toxicity – LDH release (AID 1610); conditions: PC12 mutant huntingtin toxicity, final LDH at 4 uM, stronger effect = lower value
# [20] = P. berghei load reduction in hepatocytes – cell-based, HepG2, luciferase luminescence, HepG2 viability, primary screen (AID 624349; in the data active = parasite load remaining mostly below about 12%, no sharp cut-off; inactive = mostly above about 10%;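 also: 100% = mean of DMSO negative control wells on the same plate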); conditions: P. berghei liver stage in HepG2, luciferase luminescence, concentration not given here; parasite load remaining: stronger effect = lower value; viability: measured here: HepG2 viability without parasites
# [21] = viability loss in pontine glioma line – cell-based, SU-DIPG-XIII, MIPE4.0, CellTiter-Glo, qHTS, dose response (AID 1347061; cut-off not given, nearly all actives have AC50 up to about 37 µM;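 also: cells exposed to compound for 48 hours before readout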); conditions: CellTiter-Glo ATP luminescence
# [22] = viability loss in pontine glioma line – cell-based, SU-DIPG-IV, MIPE4.0, CellTiter-Glo, qHTS, dose response (AID 1347063; cut-off not given, nearly all actives have AC50 up to about 30 µM;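 also: compound exposure lasted 48 hours before the viability readout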); conditions: CellTiter-Glo ATP luminescence
# [23] = viability loss with induced miR-34 in A549 – imaging, A549 dox-inducible miR-34, nuclei and caspase counts, primary screen (AID 1347080;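 active = compounds whose cell count with miR-34 switched on is under 0.7 times the count with it off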); conditions: A549 miR-34 inducible, Hoechst nuclei count, 48 h
# [24] = target: NAD(+) hydrolase SARM1 (Homo sapiens) (UniProt Q6SZW1); experiment: blocking NAD cleavage by SARM1 SAM-TIR – cell lysate, NAD-Glo luminescence (AID 1508614;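 active = compound whose remaining NAD level is above about 45 nM, limit read from the data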;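 also: higher remaining NAD means stronger inhibition of SARM1 NADase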); conditions: SAM-TIR HEK293T lysate NADase, at 1 µM, stronger effect = higher value
# Sequence of NAD(+) hydrolase SARM1 (Homo sapiens) (Q6SZW1 whole entry, looked up): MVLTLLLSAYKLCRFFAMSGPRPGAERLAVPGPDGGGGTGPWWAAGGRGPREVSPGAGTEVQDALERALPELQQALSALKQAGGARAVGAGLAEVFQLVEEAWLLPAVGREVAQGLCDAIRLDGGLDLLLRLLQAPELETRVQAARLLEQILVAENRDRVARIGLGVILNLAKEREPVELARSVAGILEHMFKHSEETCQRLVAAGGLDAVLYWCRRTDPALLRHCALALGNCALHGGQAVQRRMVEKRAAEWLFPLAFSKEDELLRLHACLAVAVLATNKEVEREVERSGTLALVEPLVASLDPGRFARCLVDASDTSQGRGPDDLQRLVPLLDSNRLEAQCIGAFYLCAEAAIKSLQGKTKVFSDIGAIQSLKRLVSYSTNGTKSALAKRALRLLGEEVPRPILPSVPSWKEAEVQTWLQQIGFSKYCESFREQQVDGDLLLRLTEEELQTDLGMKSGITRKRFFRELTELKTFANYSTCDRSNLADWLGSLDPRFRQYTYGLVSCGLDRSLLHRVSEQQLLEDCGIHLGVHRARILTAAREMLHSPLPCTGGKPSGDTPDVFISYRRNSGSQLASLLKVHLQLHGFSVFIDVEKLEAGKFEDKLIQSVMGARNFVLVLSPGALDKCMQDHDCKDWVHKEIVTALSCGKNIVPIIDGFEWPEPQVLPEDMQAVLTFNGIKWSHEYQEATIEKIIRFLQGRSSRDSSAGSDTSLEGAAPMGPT
# [25] = MELAS cybrid and Rieske KO viability enhancers – cell-based, MELAS cybrids, Rieske KO mouse fibroblasts, CellTiter-Glo, primary screen (AID 1508586;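 active = mean z-score across replicates of 1.96 or higher in either the MELAS or the Rieske mutant cell line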;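 also: z relative to plate mean and SD of compound and empty wells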); conditions: low glucose
# [26] = galactose survival enhancers in mitochondrial complex I cybrids – cell-based, galactose medium, ATP luminescence, primary screen (AID 1645843;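 active = z-score of at least 1.8 in each of two replicates, scored against plate mean and spread of sample wells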;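 also: positive z means more ATP and so rescue of galactose-driven cybrid death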); conditions: complex I mutant cybrid cells, 72 h, stronger effect = higher value
# [27] = compounds altering viability of human ES cells (AID 493140; call rule not given here;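 also: cells exposed to compounds for four days before counting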); conditions: human embryonic stem cell survival screen; stronger effect = higher value
# [28] = measured here: relative caspase fold change +Dox/-Dox
# [29] = measured here: total cells with miR-34 induction, stronger effect = lower value
# [30] = measured here: total cells without miR-34 induction
# [31] = MELAS cybrid survival, CellTiter-Glo 48 h, stronger effect = higher value
# [32] = Rieske KO mouse fibroblast survival, CellTiter-Glo 72 h
compound,measurement,setting,value
COc1cc2c(cc1OC)[C@@H]1C(=O)c3ccc(O)c(CC=C(C)C)c3O[C@@H]1CO2,inhibition,[1],-10.7% (inactive)
same,activity remaining,[2],103% (inactive)
N#C/C(=C\c1cccc(O)c1)C(=O)O,inhibition,[3],16.4%
same,score,[4],1.48
same,rescue above control,[5],-1.13
same,cytochrome c release ratio,[6],2.28
same,inhibition of aggregation,[7],58.6%
same,glutamate uptake change,[8],-1.74%
same,inclusion score,[9],2
same,aggregation suppression score,[10],1.54
same,inhibition,[1],11.3% (inactive)
same,red/green cell ratio (normalised),[11]; actives lie on both sides,0.88 (inactive)
same,normalised cell number,[11]; measured here: epithelial PC-3E GFP cell survival,1.09
same,normalised cell number,[11]; measured here: mesenchymal TEM4-18 mCherry cell survival,0.96
same,activity remaining,[2],104% (inactive)
same,luciferase signal,[12],128 AU (inactive)
CNC(=O)N(C)c1nnc(C(C)(C)C)s1,inhibition,[1],-12.3% (inactive)
same,activity remaining,[2],98% (inactive)
CCCCCC[C@H]1C(=O)O[C@H](C)[C@H](NC(=O)c2cccc(NC=O)c2O)C(=O)O[C@@H](C)[C@@H]1OC(=O)CC(C)C,inhibition,[1],3.85% (inactive)
same,AC50,[13],1320 nM (active)
CC(C)[C@]12O[C@H]1[C@@H]1O[C@@]13[C@@]1(C)CCC4=C(COC4=O)[C@@H]1C[C@@H]1O[C@@]13C2=O,inhibition,[1],3.27% (inactive)
same,AC50,[14],295 nM (active)
same,AC50,[15],263 nM (active)
same,AC50,[16],372 nM (active)
same,AC50,[17],132 nM (active)
same,IC50,[18],372 nM (active)
CC(C)(C)C(=O)C(Oc1ccc(Cl)cc1)n1cncn1 (stereo not drawn),inhibition,[1],12.8% (inactive)
same,activity remaining,[2],127% (inactive)
same,luciferase signal,[12],44 AU (inactive)
CC(=O)Oc1ccc(Cl)c2cccnc12,inhibition,[3],11.4%
same,score,[4],0.08
same,rescue above control,[5],7.46
same,cytochrome c release ratio,[6],1.44
same,inhibition of aggregation,[7],87.2%
same,normalised LDH release,[19],1.08
same,glutamate uptake change,[8],14.2%
same,aggregation suppression score,[10],0.0401
same,parasite load remaining,[20],-5% (inactive)
same,viability,[20],65.2%
same,inhibition,[1],-4.5% (inactive)
same,activity remaining,[2],124% (inactive)
N#C[C@H](O[C@@H]1O[C@H](CO[C@@H]2O[C@H](CO)[C@@H](O)[C@H](O)[C@H]2O)[C@@H](O)[C@H](O)[C@H]1O)c1ccccc1,inhibition,[1],-14.3% (inactive)
same,AC50,[21],23500 nM (active)
same,AC50,[22],8330 nM (active)
same,AC50,[13],20900 nM (active)
same,luciferase signal,[12],56 AU (inactive)
COc1cc([C@@H]2c3cc4c(cc3[C@H](OC(C)=O)[C@H]3COC(=O)[C@@H]23)OCO4)cc(OC)c1OC,inhibition,[1],-3.31% (inactive)
same,activity remaining,[2],96.2% (inactive)
same,luciferase signal,[12],64 AU (inactive)
CCC(C)[C@H]1O[C@]2(C=C[C@@H]1C)C[C@@H]1C[C@@H](C/C=C(\C)[C@@H](OC3C[C@H](OC)C(O[C@H]4C[C@H](OC)[C@@H](O)[C@H](C)O4)[C@H](C)O3)[C@@H](C)/C=C/C=C3\CO[C@@H]4[C@H](O)C(C)=C[C@@H](C(=O)O1)[C@]34O)O2 (stereo partly drawn),inhibition,[3],-42.7%
same,score,[4],1.47
same,rescue above control,[5],0
same,cytochrome c release ratio,[6],4.06
same,inhibition of aggregation,[7],43.1%
same,glutamate uptake change,[8],-28.6%
same,aggregation suppression score,[10],1.02
same,parasite load remaining,[20],83.1% (inactive) and 34.5% (inactive)
same,viability,[20],68% and 87%
same,inhibition,[1],-3.19% (inactive)
same,activity remaining,[2],106% (inactive)
same,fold change,[23]; stronger effect = lower value,1.11 (inactive)
same,fold change,[23]; [28],1.23
same,cell count,[23]; [29],3700
same,cell count,[23]; [30],3330
CCC(N)C(O)c1ccc(O)c(O)c1 (stereo not drawn),parasite load remaining,[20],130% (inactive) and 71.4% (inactive)
same,viability,[20],87.2% and 104%
same,inhibition,[1],-10.4% (inactive)
same,activity remaining,[2],121% (inactive)
same,fold change,"[23]; stronger effect = lower value, cell number ratio, induced over uninduced",0.787 (inactive)
same,fold change,[23]; [28],5.47
same,cell count,[23]; [29],7560
same,cell count,[23]; [30],9610
same,remaining NAD,[24],10 nM (inactive)
same,luciferase signal,[12],76 AU (inactive)
COc1ccc2c(c1)[C@]13CCCC[C@@H]1[C@H](C2)N(C)CC3,inhibition,[1],2.05% (inactive)
same,fold change,[23]; stronger effect = lower value,0.873 (inactive) and 0.843 (inactive) and 0.893 (inactive)
same,fold change,[23]; [28],2.02 and 0.727 and 1.27
same,cell count,[23]; [29],9020 and 10500 and 9760
same,cell count,[23]; [30],10300 and 12400 and 10900
same,z-score,[25]; [31],0.326 (inactive) and 0.234 (inactive)
same,z-score,[25]; [32],0.302 and -0.256
same,remaining NAD,[24],10 nM (inactive)
same,luciferase signal,[12],28 AU (inactive)
same,z-score,[26],-0.13 (inactive)
CCCC(C)C1(CC)C(=O)NC(=O)NC1=O (stereo not drawn),inhibition,[3],8.8%
same,score,[4],1.08
same,rescue above control,[5],-0.14
same,cytochrome c release ratio,[6],0.79
same,inhibition of aggregation,[7],-14.3%
same,glutamate uptake change,[8],8.51%
same,inclusion score,[9],2
same,aggregation suppression score,[10],0.96
same,parasite load remaining,[20],22.1% (inactive)
same,viability,[20],103%
same,inhibition,[1],-1.31% (inactive)
same,activity remaining,[2],95.4% (inactive)
same,fold change,[23]; stronger effect = lower value,0.918 (inactive)
same,fold change,[23]; [28],2.52
same,cell count,[23]; [29],11200
same,cell count,[23]; [30],12200
same,z-score,[25]; [31],0.13 (inactive)
same,z-score,[25]; [32],-0.121
same,luciferase signal,[12],60 AU (inactive)
C[C@@H]1C(=O)O[C@H]2[C@H]1CC[C@@]1(C)C=CC(=O)[C@@]3(C)O[C@@]213,inhibition,[1],-5.96% (inactive)
same,activity remaining,[2],112% (inactive)
same,luciferase signal,[12],108 AU (inactive)
CCC(=O)O[C@H]1CC[C@H]2[C@@H]3CCC4=CC(=O)CC[C@]4(C)[C@H]3CC[C@]12C,survival,[27],13.8 (inactive)
same,parasite load remaining,[20],71.3% (inactive) and 54% (inactive)
same,viability,[20],94.2% and 78.8%
same,inhibition,[1],16.6% (inactive)
same,fold change,[23]; stronger effect = lower value,0.875 (inactive)
same,fold change,[23]; [28],1.34
same,cell count,[23]; [29],8190
same,cell count,[23]; [30],9360
same,z-score,[25]; [31],-0.581 (inactive)
same,z-score,[25]; [32],-0.301
same,remaining NAD,[24],10 nM (inactive)
same,luciferase signal,[12],32 AU (inactive)
CC[C@@]1(O)C[C@H](O[C@H]2C[C@H](N(C)C)[C@H](O)[C@H](C)O2)c2c(cc3c(c2O)C(=O)c2c(O)cccc2C3=O)[C@H]1C(=O)OC,inhibition,[3],61.1%
same,score,[4],0.65
same,rescue above control,[5],1.11
same,cytochrome c release ratio,[6],3.13
same,inhibition of aggregation,[7],90.8%
same,glutamate uptake change,[8],-25.9%
same,aggregation suppression score,[10],0.115
same,parasite load remaining,[20],0.915% (inactive)
same,viability,[20],15.1%
same,inhibition,[1],-8.44% (inactive)
same,activity remaining,[2],107% (inactive)
same,luciferase signal,[12],5360 AU (active)
CCCN(CCC)c1c([N+](=O)[O-])cc(C(F)(F)F)cc1[N+](=O)[O-],inhibition,[1],-18.5% (inactive)
same,activity remaining,[2],95.7% (inactive)
same,luciferase signal,[12],72 AU (inactive)

# Source: PubChem BioAssay
